# Assay outcomes from PubChem.
# In the library only some 4.1% were active in any assay of this set; here they are far more common.
# AmpC no deterg – qHTS Inhibitors of AmpC Beta-Lactamase (assay without detergent); AmpC nitrocefin hydrolysis, absorbance 480 nm, 0.0001% Triton; Potency, µM (highest dose often 57.1 µM), without a hit: at the highest dose activity change, negative = inhibition, hits mostly inhibitors; hit rate 0.52% among 330,000;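 further: plate controls were no compound for no effect and no enzyme for full effect; nearly all actives have a fitted effect of over 20% in size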
# Target sequence (P00811 whole entry, looked up): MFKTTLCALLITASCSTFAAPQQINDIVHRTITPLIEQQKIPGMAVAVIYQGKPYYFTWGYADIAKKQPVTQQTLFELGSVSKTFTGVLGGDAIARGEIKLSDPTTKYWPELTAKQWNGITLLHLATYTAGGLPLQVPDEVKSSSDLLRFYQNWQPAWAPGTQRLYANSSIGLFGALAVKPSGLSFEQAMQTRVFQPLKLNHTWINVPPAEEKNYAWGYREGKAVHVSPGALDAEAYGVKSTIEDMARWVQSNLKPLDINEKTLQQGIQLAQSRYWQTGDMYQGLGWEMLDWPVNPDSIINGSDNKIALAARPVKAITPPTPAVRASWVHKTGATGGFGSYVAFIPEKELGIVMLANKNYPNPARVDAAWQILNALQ
#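 AmpC (5.3 nM in the dispensed reagent) in 20 mM phosphate pH 7.0 with 0.01% (detergent screen) or 0.0001% Triton X-100 was preincubated with compounds for 15 min at room temperature. Nitrocefin was then added from an 800 uM solution, and hydrolysis was followed at 480 nm.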
# FMDV antiviral – High Throughput Screening for Foot and Mouth Disease Virus Antivirals | AID 1159524, 2015 | Potency, µM (top dose mostly 57.9 µM), without a hit: top-dose activity change, negative = inhibition, hits mostly inhibitors | FMDV antiviral cell-based qHTS | hit rate 1.2% among 410,000; calls by dose curve; tested in HEK293T cells; further: read-out not given here; nearly all actives have a fitted effect of over 45% in size
# AmpC detergent – qHTS Inhibitors of AmpC Beta-Lactamase (assay with detergent); P00811; AmpC hydrolysis of nitrocefin, absorbance 480 nm, 0.01% Triton; Potency, µM (series often up to 114 µM), inactives show at the top dose activity change, negative = inhibition, most hits filed as inhibitors; hit rate 0.041% among 370,000; AID 485294, 2010;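 further: 0% = no-compound wells and -100% = no-enzyme wells; nearly all actives have a fitted effect of over 25% in size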
#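 AmpC (5.3 nM in the dispensed reagent) in 20 mM phosphate pH 7.0 with 0.01% (detergent screen) or 0.0001% Triton X-100 was preincubated with compounds for 15 min at room temperature. Nitrocefin was then added from an 800 uM solution, and hydrolysis was followed at 480 nm.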
# Sm TGR block – qHTS Assay for the Inhibitors of Schistosoma Mansoni Peroxiredoxins; purified TGR, DTNB reduction, TNB absorbance 405 nm; Potency, µM (highest dose often 114 µM), for inactives: at the top dose activity change, negative = inhibition, most hits filed as inhibitors; hit rate 3% among 360,000; AID 485364, 2010; further: nearly all actives have a fitted effect of over 60% in size
#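 Kinetic colorimetric format: TGR-catalysed, NADPH-driven DTNB reduction monitored via TNB absorbance. Enzyme dispensed at 20 nM; compound exposure 15 min at room temperature before reaction start.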
# AMA1-RON2 inh – qHTS for Inhibitors of AMA1-RON; Towards Development of Antimalarial Drug Lead: Primary Screen. Plasmodium falciparum AMA1 (3D7) - RON2 peptide interaction. AlphaScreen AMA1-biotinylated RON2 peptide binding. Potency, µM (highest dose often 58.2 µM), inactives show at the highest dose activity change, negative = inhibition, most hits filed as inhibitors. hit rate 0.2% among 360,000. AID 720542, 2013;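 further: 0% = vehicle wells and -100% = peptide control; nearly all actives have a fitted effect of over 45% in size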
#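 AMA1 (3D7) with his tag at 25 nM final met compounds first, then biotinylated RON2 peptide at 25 nM; detection used donor plus acceptor beads, 10 µg/mL apiece, read by AlphaScreen after 30 min at room temperature.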
# The depositor's hits bear a star; ? = inconclusive; / = no result shown; [ ] = another dose, or the depositor's remark. Unless noted, the call rests on the fitted dose curve; in most records, active means well fitted curve in the direction sought with a large enough effect; inconclusive means small, poorly fitted or top-dose-only effect, or another doubt; inactive means no such curve, though single readings can be large; an effect the other way counts as inactive or inconclusive. Unless noted, on the % scale 0 is the no-effect control and ±100 the full control effect; potency means the concentration at half of the fitted maximal effect.
SMILES,AmpC no deterg,FMDV antiviral,AmpC detergent,Sm TGR block,AMA1-RON2 inh
COc1ccc(C(C(=O)NCC2CCCO2)N(C(=O)Cn2nnc3ccccc32)c2ccccc2C(C)=O)cc1OC (centres undefined),50%,79%,7%,5%,-2%
N#C/C(=C\c1ccc(O)cc1)C(=O)O,/,-13%,/,/,8%
CN(CCO)c1cc(Sc2nc3ccccc3s2)c2nonc2c1[N+](=O)[O-],-21%,22µM*,-4%,0.32µM*,-3%
COc1ccc(NC(=O)c2ccc(S(=O)(=O)N(C)c3ccccc3)cc2)cn1,-4%,18µM*,-7%,2%,-4%
COC(=O)c1sccc1NC(=O)c1c(F)c(F)c(F)c(F)c1F,/,22µM*,/,/,22%
CCCCN(CC)C(=O)Cn1nc(C)c2c(C)n(-c3ccccc3)nc2c1=O,/,-13%,17%,2%,/
O=C(Nc1cccc(-c2csc(Nc3cccc(C(F)(F)F)c3)n2)c1)c1ccccc1,2µM*,?,-1%,11%,-7%
Cc1cccc(N2C(=O)NC(=O)/C(=C\c3cc(C)n(-c4sc5c(c4C#N)CCCC5)c3C)C2=O)c1C,32µM*,?,-7%,?,0%
Cc1cccc(C(=O)n2nc(C)c(S(=O)(=O)N3CCOCC3)c2C)c1,/,9%,9%,-35%,/
Cc1cccc(NS(=O)(=O)c2c(C)nc3sccn3c2=O)c1C,/,39%,-9%,-6%,/
NC(=O)COc1ccccc1C1=NO[C@@](CC(=O)O)(C(=O)Nc2ccc3c(c2)OCCO3)C1,-6%,-11%,-2%,18µM*,0%
COc1cc(NC(=O)CSc2ccc(-c3ccccn3)nn2)cc(OC)c1,-21%,0%,4%,-28%,?
CC(=O)NC(c1cc(Cl)c2cccnc2c1O)C(C)C (centres undefined),1%,-18%,?,6%,/
Cc1ccc(CNC(C)c2ccccc2)s1 (centres undefined),/,-24%,-2%,6%,/
Cc1ccc(N)c(C)c1,-4%,0%,3%,-2%,-4%
CCCCc1c(-c2ccccc2F)ncn1CCc1ccccc1OC,/,?,/,/,-20%
CCN(Cc1ccccc1)S(=O)(=O)c1ccc(F)c(C(=O)Nc2cc(C(F)(F)F)ccc2Cl)c1,/,-20%,-4%,5%,/
Cc1ccc(CONC(=O)c2cccc([N+](=O)[O-])c2)cc1,-18%,36%,?,-23%,-3%
Cc1nc2c(=O)[nH]c(=S)[nH]c2[nH]c1=O,/,-2%,/,/,28µM*
Cc1c(C(=O)N(C)Cc2ccccc2)sc2nc(-c3ccc(F)cc3)cn12,/,2%,12%,23%,/
Nc1ccc2c(c1)OC1(CCCCC1)O2,-40%,20%,2%,14µM*,?
COc1ccc(NC(=O)CCS(=O)(=O)c2nc(-c3ccc4c(c3)OCO4)cc(C(F)(F)F)n2)cc1,/,-6%,7%,79µM*,/
O=C(CSc1nc(=O)n(Cc2ccco2)c2c1CCC2)NCc1ccc(Cl)cc1,/,20%,4%,-31%,/
CC(=O)c1cccc(NC(=O)c2noc3c2CSc2ccccc2-3)c1,/,42%,14%,11µM*,/
CC(C)c1ccc(/C=N/NC(=O)c2ccccn2)cc1,-7%,13µM*,2%,-17%,106%
SMILES,AmpC no deterg,FMDV antiviral,AmpC detergent,Sm TGR block,AMA1-RON2 inh
O=C(NCC(c1ccco1)S(=O)(=O)c1ccc(Cl)cc1)c1ccc(C(F)(F)F)cc1 (centres undefined),/,?,-2%,0.89µM*,/
C(=C\c1ccccc1)/CN1CCN(c2ncnc3c2oc2ccccc23)CC1,112%,20µM*,?,-21%,-25%
O=C(NCCc1ccccc1)C1CCN(Cc2cc3ccccc3n2Cc2cccc(Cl)c2)CC1,/,-15%,-5%,3%,/
O=C(Oc1ccccc1)c1cccnc1Oc1ccccc1,-40%,-6%,40µM*,16%,16%
COCCCNC(=O)c1ccc2c3c(onc13)-c1ccccc1C2=O,71%,-104%,5%,0%,?
Cc1nn2cc(-c3ccc(OC(C)C)cc3)nc2s1,/,-50%,21%,3%,/
O=C(CSc1ccc2ccccc2c1Br)Nc1cccc(S(=O)(=O)NC2=NCCCCC2)c1,7.1µM*,-19%,-10%,-20%,-14%
COc1cc(SC#N)ccc1N=Cc1c(C)[nH]n(-c2ccc(Cl)cc2)c1=O,-14%,-4%,?,3%,5%
Oc1c(C(c2ccccn2)N2CCC(Cc3ccccc3)CC2)cc(Cl)c2cccnc12 (centres undefined),-7%,22µM*,1%,3.5µM*,-38%
Cc1cc(C(=O)Nc2c(C)n(C)n(-c3ccccc3)c2=O)c(C)o1,0.16µM*,15%,3%,-5%,1%
O=C(c1ccc(Cl)cc1)N1CCCCC(Sc2nnc(-c3ccc4c(c3)OCO4)o2)C1=O (centres undefined),-2%,10µM*,-5%,-7%,0%
Cc1nc(C)c(-c2ccc(SCC(=O)Nc3ccccc3)nn2)s1,20%,?,4%,-1%,0%
N#Cc1ccsc1NC(=O)CCS(=O)(=O)c1ccccc1,17%,-11%,-7%,2.8µM*,0%
OCCN1CCN(Cc2ccc3c(c2)CN(Cc2cc4ccccc4o2)CCO3)CC1,/,4%,/,/,/
COc1cc(OC)c2c(=O)c(-c3ccccc3)c(C)oc2c1OC,/,10%,/,/,/
O=C(Nc1cccnc1)c1ccc(NS(=O)(=O)c2cc([N+](=O)[O-])ccc2Cl)cc1,-44%,2%,6%,32µM*,-4%
Cc1cccc(C)c1NC(=S)NCCc1ccc(O)c(O)c1,-26%,33%,2%,7.9µM*,2%
COc1ccccc1-n1c(CCC(=O)O)ccc1-c1ccccc1,-14%,1%,-1%,28µM*,-22%
CCN(CC)c1ccc(/C=N/Nc2ccccc2)c(O)c1,-32%,26%,4%,10µM*,-3%
